Compounds without any hit were thinned out: in the full panel of roughly 83,000, 20% have a hit.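 A percent growth of 40 corresponds to 60% growth inhibition; 0 means no net growth; -100 means all cells died. Active threshold: below 10.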 Values without a mark were called inactive. The source made the active and inactive calls.
How the values were obtained:
Assay in all cases: NCI-60 one-dose screen, 48 h (100 = growth as untreated, 0 = no growth, -100 = all killed)
[1] = tested on: DU-145 prostate; details: 10 µM unless noted
[2] = tested on: K-562 leukemia; details: 10 µM unless noted
[3] = tested on: MALME-3M melanoma; details: 10 µM unless noted
[4] = tested on: MDA-MB-231 breast; details: 10 µM unless noted
[5] = tested on: RXF 393 renal; details: 10 µM unless noted
[6] = tested on: SF-268 CNS; details: 10 µM unless noted
[7] = tested on: SF-295 CNS; details: 10 µM unless noted
[8] = tested on: SF-539 CNS; details: 10 µM unless noted
[9] = tested on: M14 melanoma; details: 10 µM unless noted
[10] = tested on: HCT-15 colon; details: 10 µM unless noted
[11] = tested on: HT29 colon; details: 10 µM unless noted
[12] = tested on: SNB-75 CNS; details: 10 µM unless noted
[13] = tested on: SNB-19 CNS; details: 10 µM unless noted
[14] = tested on: U251 CNS; details: 10 µM unless noted
[15] = tested on: PC-3 prostate; details: 10 µM unless noted
[16] = tested on: SK-MEL-5 melanoma; details: 10 µM unless noted
[17] = tested on: UACC-62 melanoma; details: 10 µM unless noted
[18] = tested on: LOX IMVI melanoma; details: 10 µM
[19] = tested on: SK-MEL-28 melanoma; details: 10 µM unless noted
[20] = tested on: UACC-257 melanoma; details: 10 µM unless noted

| SMILES | growth [1] | growth [2] | growth [3] | growth [4] | growth [5] | growth [6] | growth [7] | growth [8] | growth [9] [%] | growth [10] | growth [11] | growth [12] | growth [13] | growth [14] | growth [15] | growth [16] | growth [17] | growth [18] | growth [19] | growth [20] |
| --- | --- | --- | --- | --- | --- | --- | --- | --- | --- | --- | --- | --- | --- | --- | --- | --- | --- | --- | --- | --- |
| Cc1cc(C(N)=O)cc(C)c1C(=O)OCCCl | 99.2% | 93.6% | 101% | 105% | 117% | 95% | 99.7% | 101% | 108 | 111% | 106% | 100% | 109% | 96.9% | 96.8% | 101% | 102% | 97.5% | 110% |  |
| O=C1/C(=C/c2ccccn2)CCc2ccccc21 | 103% | 7.2% (active) | 103% | 106% | 107% | 102% | 96.8% | 95.4% |  | 95.3% | 97.6% | 97.7% | 97% | 100% | 94.6% | 97.2% | 97.5% | 86.5% | 111% | 105% |
| CC[n+]1ccc(Nc2ccc(NC(=O)c3ccc(Nc4cc[n+](CC)c5ccc([N+](=O)[O-])cc45)cc3)cc2)cc1 | 91.9% | 48.2% | 40% | 114% | 97.9% | 86.1% | 59.3% | 94.5% |  | 96.2% | 57.1% | 98.4% | 71.6% | 62.5% | 54.2% | 65.7% | 79.4% | 85.7% | 90.3% | 56.2% |
| Oc1ccc(Nc2ccc3ccccc3c2)cc1 | 51.2% | 26.5% | 92.9% | 36% | 78.3% | 50.4% | 67.7% | 36.6% |  | 54.7% | 95.8% | 63.2% | 75.5% | 67.5% | 39.2% | 44.7% | 18% | 40.9% | 90.3% | 73.7% |
| CCN(CC)CC(O)c1cc(-c2ccc(Cl)cc2)nc2cc(Cl)ccc12 (stereo not drawn) | 17.9% | -27.2% (active) | 43% | -3.65% (active) | 28.9% | 42.1% | 31.7% | 18% |  | 25.1% | -50.1% (active) | 38.3% | 56.8% | 8.59% (active) | 28.5% | -95.6% (active) | -56.6% (active) | 11% | -56.6% (active) | -59.8% (active) |
| Cc1ccc2c(c1)sc(-c1ccc(N(C)C)cc1)[n+]2C | 20.4% | -21.7% (active) | 0.435% (active) | 2.82% (active) | 39.7% | 18.5% | -5.75% (active) | 12.5% |  | 68.7% | 4.16% (active) | 14.2% | 16.1% | -2.09% (active) |  | -76.6% (active) | 8.89% (active) | 1.78% (active) | 30.8% | 4.53% (active) |
| CCCCCCCCCCCC1=NCCCN1CCCC | 103% | 80.3% | 106% | 78.8% | 122% | 101% | 101% | 110% |  | 91.7% | 86.1% | 102% | 101% | 100% | 89.1% | 95.8% | 96.7% | 77.1% | 103% | 92.3% |
| Cc1ccc(NC2=CC(=O)C(=O)c3ccccc32)cc1 | -65.1% (active) | 16.4% | -76.5% (active) | 49% | 44.1% | 41% | -22.9% (active) | -20.4% (active) |  | 11.2% |  | -18.7% (active) | 28.4% | 15.4% | 28% | -98.4% (active) | -33.9% (active) | 0.472% (active) | -23.5% (active) | -46.2% (active) |
| O=[N+]([O-])/C(=C/c1ccccc1)c1ccccc1 | 106% | 98.3% | 98.7% | 112% | 97.1% | 106% | 98.9% | 96% |  | 99.6% | 99% | 106% | 110% | 97.4% | 100% | 103% | 108% | 96.3% | 100% | 103% |
| COc1ccc2nc3cc([N+](=O)[O-])ccc3c(NNc3ccccc3)c2c1 | 89.6% | 90.5% | 90.9% | 66.5% | 46.9% | 56.8% | 56% | 22.6% |  | 69.4% | 94% | 23.5% | 73% | 29.1% |  | 88.5% | 74.6% | 84.2% | 97.1% | 101% |
| O=Nc1ccc2ccccc2c1O | 94.3% | 80.9% | 63.4% | 54.6% | 93.8% | 91.6% | 83% | 108% |  | 66.5% | 46.8% | 120% | 97.6% | 55.9% | 44.9% | 47.6% | 27.1% | 7.44% (active) | 83.8% | 18.3% |
| c1ccc2sc(SSN3CC4CCC(CC4)C3)nc2c1 | 128% | 91.8% | 101% | 101% | -29.5% (active) | 122% | 108% | 94.9% |  | 110% | 114% | 85.8% | 105% | 106% | 100% | 97.9% | 90.5% | 92.1% | 132% | 120% |
| OC(c1cc(-c2ccc(Cl)cc2)nc2c(Cl)cccc12)C1CCCCN1 (stereo not drawn) | -96.3% (active) | -30.9% (active) | -50.2% (active) | -71.1% (active) | -98.1% (active) | -65.7% (active) | -80.8% (active) | -72.4% (active) |  | -58.1% (active) | -86.3% (active) | -81.2% (active) | -69.9% (active) | -89% (active) | -94.4% (active) | -0.885% (active) | -75.9% (active) | -76.6% (active) | -94.6% (active) | -77% (active) |
| O=C(OC12CC3CC(CC(C3)C1)C2)c1ccc(NCc2cc(O)ccc2O)cc1 | 19.9% | -49.3% (active) | -93.5% (active) | -39.8% (active) | -60.8% (active) | -6.88% (active) | -14.7% (active) | -95.6% (active) |  | -41.9% (active) | -19% (active) | -39.5% (active) | 5.17% (active) | -64.5% (active) | -16.5% (active) | -95.9% (active) | -73.4% (active) | -68.7% (active) |  | 5.57% (active) |
| NC(=Nc1nc(-c2ccccn2)cc2ccccc12)c1ccccn1 | 1.76% (active) | -22.8% (active) | 19% | 47.8% | 1.1% (active) | 13.1% | 17.9% | -18.6% (active) |  | 21.5% | 13.6% | 41% | 22.5% | 10.3% | 20.6% | -79.4% (active) | 3.59% (active) | -5.24% (active) |  | -4.44% (active) |
| Cc1ccc(/C=C2\CNC/C(=C\c3ccc(C)cc3)C2=O)cc1 | -87.5% (active) | -28.5% (active) | 29.4% | -15.9% (active) | -57.4% (active) | -8.61% (active) | -5.11% (active) | -64.5% (active) |  | -33.8% (active) | -35.8% (active) | 29% | -52.6% (active) | -63.4% (active) | 6.55% (active) | -96.7% (active) | -89% (active) | -69.2% (active) |  | -21.1% (active) |
